Bioassay records from PubChem.
Only some compounds are listed: those with a hit (about 6% of all), similar ones and a draw of the others.
D3 ag: qHTS of D3 Dopamine Receptor Agonist: qHTS | D3R DiscoveRx beta-arrestin cells, luminescence, 90 min | max activation, % | hit rate 0.58% among 410,000 | AID 652048, 2013; in the data active = max activation above about 30%
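Agonist mode: compounds and dopamine controls were applied to plated cells for 90 min at 37 degrees C after an overnight attachment at 1500 cells/well. Luminescent read-out followed 30 - 60 minutes at room temperature with DiscoveRx detection reagent.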
D1 PAM: Potentiators of Human D1 Dopamine Receptor: qHTS; D(1A) dopamine receptor (Homo sapiens), P21728; HEK293 TREx D1 cells, calcium flux, dopamine EC20 potentiation; potentiation, % at 10 µM; hit rate 0.036% among 360,000; AID 504651, 2011; in the data active = potentiation above about 30%
Target sequence (P21728 whole entry, looked up): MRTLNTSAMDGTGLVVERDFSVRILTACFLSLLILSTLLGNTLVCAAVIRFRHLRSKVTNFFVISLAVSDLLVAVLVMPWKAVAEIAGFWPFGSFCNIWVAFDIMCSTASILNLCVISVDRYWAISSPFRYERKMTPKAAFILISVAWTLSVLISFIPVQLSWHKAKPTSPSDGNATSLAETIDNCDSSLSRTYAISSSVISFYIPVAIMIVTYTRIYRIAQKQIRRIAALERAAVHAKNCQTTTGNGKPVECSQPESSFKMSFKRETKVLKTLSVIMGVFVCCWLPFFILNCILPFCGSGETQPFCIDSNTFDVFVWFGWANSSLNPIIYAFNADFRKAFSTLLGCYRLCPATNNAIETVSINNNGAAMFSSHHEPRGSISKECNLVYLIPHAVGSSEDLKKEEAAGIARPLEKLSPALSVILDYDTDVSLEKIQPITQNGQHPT
D1 agonist: Allosteric Agonists of the Human D1 Dopamine Receptor: qHTS. hit rate 1% among 360,000. activation, % at 2 µM. AID 504660, 2011. HEK293 T-REx D1 cells, calcium flux, agonist mode; in the data active = activation above about 30%
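Agonism was scored from calcium flux recorded over 180 s (1 read/s) after pintool compound addition, following a 10-cycle baseline. Cells were inducible force-coupled HEK293 TREx D1, plated overnight at 30 C and loaded with no-wash calcium dye.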
D3 antag: qHTS of D3 Dopamine Receptor Antagonist: qHTS | D3R cells, DiscoveRx beta-arrestin luminescence, antagonist mode; active compounds read low | max response, negative = inhibition, % | hit rate 2.5% among 360,000; in the data active = max response below about -50%; inconclusive = no clear call, values can overlap the other calls
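Cells expressing the human receptor were seeded at 1500 cells/well, incubated overnight at 37 degrees C in 5% CO2, then exposed to library compounds with dopamine controls for 90 minutes at 37 degrees C before luminescent detection.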
D1 antag: Antagonist of Human D 1 Dopamine Receptor: qHTS | hit rate 3.2% among 360,000 | AID 504652, 2011 | activity change, negative = inhibition, % at 10 µM | HEK293 TREx D1 cells, calcium flux, dopamine EC80; active compounds read low; in the data active = activity change below about -30%
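Kinetic fluorescence of a calcium dye serves as the read-out. D1-expressing Hek293 Trex cells, induced overnight at 30 C, are exposed to compound for 180 s before an EC80 dopamine addition, then read 180 s further.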
Hits are given with their value; . = inactive; ? = inconclusive; / = no result shown; ! = repeats disagree.

SMILES	D3 ag	D1 PAM	D1 agonist	D3 antag	D1 antag
COc1ccc(-c2nnn(CC(=O)N3CCOCC3)n2)cc1	.	.	.	-60	.
COC(=O)c1cc(S(=O)(=O)NCC2CCN(Cc3cccc(F)c3)CC2)cn1C	.	.	.	?	-39!
CC1C(=O)N(Cc2cn(CC3CCCCC3)nn2)CCS(=O)(=O)N1Cc1ccc(-c2ccc(Cl)cc2)cc1 (stereo not drawn)	.	/	/	.	/
O=C(Nc1ccc(Cl)cc1)c1cc(S(=O)(=O)NC2CCCCCC2)ccc1F	.	.	.	/	.
Cc1ccc2[nH]c3c(N4CCN(Cc5ccc6c(c5)OCO6)CC4)ncnc3c2c1	/	.	.	/	.
Cn1c(-c2ccsc2)c(-c2cccs2)c2cc(-c3ccc4cc[nH]c4c3)ccc21	.	.	.	.	/
CCN(CC)S(=O)(=O)c1ccc(C(=O)Nc2nnc(COC)o2)cc1	.	.	.	.	.
O=[N+]([O-])c1cccc(CN2CCN(c3ncccn3)CC2)c1	.	.	.	.	.
COc1cc(F)ccc1CN1CCC(C(=O)Nc2ccc(Oc3ccccc3)nc2)CC1	.	.	47	.	.
COc1ccc(NCC(=O)Nc2cccc(S(=O)(=O)N3CCCC3)c2)cc1Cl	.	/	/	.	/
CCOC(=O)c1c(-c2ccc(Br)cc2)csc1NC(=O)c1ccc(C(C)(C)C)cc1	.	.	.	/	.
Cc1ccc(Cl)cc1-n1ncc2c(N3CCN(Cc4ccccc4)CC3)ncnc21	.	.	.	/	-45.2
O=C(CCCCn1c(=O)c2ccccc2n(CC(=O)Nc2cccc(F)c2)c1=O)NCc1ccccc1Cl	.	.	33	/	.
CCc1nnc(NC(=O)c2ccc(S(=O)(=O)N(CC)Cc3ccccc3)cc2)o1	.	.	.	-99	.
O=C(CSc1ccc2nnc(-c3ccncc3)n2n1)Nc1ccc2c(c1)OCO2	.	.	.	.	.
CSc1nc2c(cc1C#N)C(=O)CC(C)(C)C2	.	.	.	.	.
CCOc1ccc(-n2ccnc2SCC(=O)Nc2ccc3c(c2)OCO3)cc1	.	.	.	/	.
CCn1c(CO)nc2c1c(=O)[nH]c(=O)n2Cc1ccccc1	.	.	.	-80	.
C=C(C)c1cccc(C(C)(C)NC(=O)N2CCN(C)CC2)c1	.	.	.	.	.
CN(C)c1ccc(CNC(=O)c2cc3cc(S(=O)(=O)N4CCCCC4)ccc3n2C)cc1	.	.	.	/	.
CC(Oc1ccc(Cl)cc1Cl)C(=O)Nc1cccnc1 (stereo not drawn)	.	.	.	-52.5	.
CCOC(=O)C1=NN(C(=O)c2ccc(OC)cc2)C(O)(c2ccc(Cl)cc2)C1 (stereo not drawn)	.	.	128	.	.
Cc1ccc(NC(=O)COc2ccccc2CNC(C)(C)CC(C)(C)C)cc1	.	.	62	.	.
CCCCCC/C(=N/O)c1ccccn1	.	.	.	.	-37.1
Cc1ccc(C(=O)c2oc3ccccc3c2NC(=O)c2cc(-c3ccc(Cl)cc3)on2)cc1	.	.	.	/	.
SMILES	D3 ag	D1 PAM	D1 agonist	D3 antag	D1 antag
Cc1ccccc1NC(=O)Nc1nc(C(N)C2CCCCC2)cs1 (stereo not drawn)	.	/	/	-83.8	/
O=C(CSc1ncnc2sccc12)Nc1ccccc1	.	.	.	.	-61
CCc1noc(C)c1C(=O)N1CCN(S(=O)(=O)c2ccc(Br)cc2)CC1	.	.	.	.	-71.5
C=C1C(O)[C@@H]2O[C@]3(CC[C@H](/C=C/C(C)[C@@H]4CC(C)=CC5(O[C@H](C[C@@](C)(O)CO)CCC5O)O4)O3)CC[C@H]2O[C@@H]1C(O)CC(C)[C@H]1OC2(CCCCO2)CCC1C (stereo partly drawn)	.	/	/	-78	/
CCN(CC)S(=O)(=O)c1cc(C)ccc1SC	.	.	.	.	-38.0
CCCCn1nnnc1C(c1ccnc2ccccc12)N1CCN(C/C=C/c2ccccc2)CC1 (stereo not drawn)	.	/	/	.	/
COc1ccccc1OCCCSc1nc(-c2ccc(C(C)(C)C)cc2)nc2cc(=O)[nH]n12	31	.	.	/	.
O=[N+]([O-])c1cccc(COc2cccc(CN3CCCCC3)c2)c1	.	/	/	-76.8	/
CCOc1ccc(S(=O)(=O)Nc2ccccc2SC)cc1	.	.	.	-65	.
Nc1ccccc1C#CCCCCO	.	.	.	.	.
OCCCNCc1ccc(N(c2ccccc2)c2ccccc2)cc1	.	.	.	-65.8	.
COCCCn1c(C(=O)NCCN2CCOCC2)cc2c(=O)n3cccc(C)c3nc21	.	.	.	-54	.
O=C(O)CCCN1C(=O)C(=O)/C(=C(/O)c2ccc(Cl)cc2)C1c1ccccc1 (stereo not drawn)	.	.	.	.	.
CCC(C)Nc1ccc(NC(C)CC)cc1 (stereo not drawn)	.	.	.	-50.9	/
C[C@H](CO)N1C[C@H](C)[C@@H](CN(C)C(=O)Nc2ccc(C(F)(F)F)cc2)Oc2c(NC(=O)Nc3ccccc3)cccc2C1=O	.	/	/	.	/
Cc1c(C(=O)N2CCCC2)oc2c1-c1nn(CC(=O)NCCCN3CCCCC3C)cc1CC2 (stereo not drawn)	.	.	.	.	.
O=C(Nc1csc([N+](=O)[O-])c1)Nc1ccccc1Cl	.	.	.	.	-31
Cc1ccccc1OCC(=O)Nc1ccncc1	.	.	.	.	.
CN(C)c1ccc(C=C2C=Cc3ccccc32)cc1	.	/	/	.	/
CC(C)CC(N)c1csc(NC(=O)C(c2ccccc2)c2ccccc2)n1 (stereo not drawn)	.	/	/	.	/
Cc1ccc(NC(=O)/C(C#N)=C/c2ccc(-c3ccc(Cl)c(C(=O)O)c3)o2)cc1C	.	.	.	/	.
NCCCC[C@@H]1NC(=O)[C@H](CCC(=O)O)NC(=O)c2cc([N+](=O)[O-])cc(I)c2SC[C@@H](C(=O)NCC(N)=O)NC1=O	.	.	.	.	-44.3
Cc1cc(NCc2ccccc2)c2ccccc2n1	.	.	.	.	.
O=C1c2ccccc2C(=O)c2c(/C=C/N3CCCCC3)ccnc21	.	/	/	?	/
O=C(Nc1cc(Cl)cc(Cl)c1)c1coc(=O)c(Br)c1	.	.	37	.	-46
COc1cc(OC)cc(C(=O)N[C@H](C(=O)Nc2ccc3c(c2)OCO3)C(C)C)c1	.	.	.	.	-33
O=S(=O)(NCc1ccc(F)cc1)c1ccc(N2CCCCS2(=O)=O)cc1	.	.	.	/	.
Cc1cc(C)c2c(=O)[nH]c(SCc3ccccc3C)nc2n1	.	.	.	-66.2	.
Cc1ccc2c(c1)sc(-c1ccc(N(C)C)cc1)[n+]2C	.	.	.	.	.
O=C(c1cc(-c2ccc3c(c2)OCO3)on1)N1CCN(c2ccccc2)CC1	53	.	.	.	.
